Experimental data as given in PubChem BioAssay (NCI).
The panel holds about 83,000 compounds, 20% with a hit somewhere; the sample as a whole holds those more often.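 Cells were grown in 96-well plates and exposed to the test compound at a single concentration for 48 hours; results are reported as percent growth, with values below 10 considered active.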 Calls of active or inactive are those of the source.

Legend:
Assay in all cases: NCI-60 one-dose screen, 48 h (100 = growth as untreated, 0 = no growth, -100 = all killed)
Conditions in all cases: 10 µM unless noted
T-47D breast = test system: T-47D breast
BT-549 breast = test system: BT-549 breast
MDA-MB-435 melanoma = test system: MDA-MB-435 melanoma
MCF7 breast = test system: MCF7 breast
HCT-116 colon = test system: HCT-116 colon
HCC-2998 colon = test system: HCC-2998 colon
KM12 colon = test system: KM12 colon
MDA-MB-468 breast = test system: MDA-MB-468 breast
SW-620 colon = test system: SW-620 colon

Measured: growth

C=Cn1cc(C(=O)O)c(=O)c2cc(F)c(N3CCN(c4nccc(-c5nccs5)n4)CC3)cc21
active: T-47D breast -1.23% | BT-549 breast -49.1% | MDA-MB-435 melanoma -38% | MCF7 breast 0.211% | HCT-116 colon -33.8% | HCC-2998 colon -62.1% | KM12 colon -15% | MDA-MB-468 breast -61.9%

N#Cc1c(-c2ccc(Cl)cc2)nc2n[nH]c(-c3ccc(Cl)cc3)c2c1-c1ccc(C(F)(F)F)cc1
active: T-47D breast -2.6% | BT-549 breast -40% | MDA-MB-435 melanoma -29.7% | MCF7 breast -4.6% | HCT-116 colon -63.3% | HCC-2998 colon -38.9% | KM12 colon -11% | MDA-MB-468 breast -45%

O=C(/C=C/c1cccc(OCc2ccccc2)c1)c1nc2ccccc2[nH]1
inactive: T-47D breast 13.7% | MDA-MB-435 melanoma 72%
active: BT-549 breast 8.5% | MCF7 breast 3.28% | HCT-116 colon -36.1% | HCC-2998 colon -5.62% | KM12 colon 4.96% | MDA-MB-468 breast -40.1%

COc1cc(/C=C/C(=O)c2nnn(-c3ccc(Cl)cc3)c2C)cc(OC)c1OC
inactive: T-47D breast 43.2% | BT-549 breast 36.8% | HCT-116 colon 26.2% | HCC-2998 colon 23.1% | KM12 colon 20.8%
active: MDA-MB-435 melanoma 2.83% | MCF7 breast 8.67% | MDA-MB-468 breast -20.7%

NS(=O)(=O)c1ccc(-n2cc(-c3cccc(NC(=O)c4cc(C(F)(F)F)cc(C(F)(F)F)c4)c3)nn2)cc1
inactive: T-47D breast 60.3% | BT-549 breast 98.7% | MDA-MB-435 melanoma 87.8% | MCF7 breast 59.6% | HCT-116 colon 46.7% | HCC-2998 colon 65.3% | KM12 colon 21.9% | MDA-MB-468 breast 55.1%

Cc1ccc2c(N)c(C(=O)Nc3ccc(-c4ccccc4)cc3)sc2n1
inactive: T-47D breast 29.5% | BT-549 breast 53.2% | MDA-MB-435 melanoma 69.1% | MCF7 breast 43.2% | HCT-116 colon 29.5% | HCC-2998 colon 101% | KM12 colon 77.3% | MDA-MB-468 breast 17.8%

CC(=O)Nc1cccc(Nc2nccc(N[C@@H](C)c3ccccc3)n2)c1
inactive: T-47D breast 40.2% | MDA-MB-435 melanoma 18.7% | MCF7 breast 16.5% | HCC-2998 colon 27.1% | MDA-MB-468 breast 18.1%
active: BT-549 breast 9.69% | HCT-116 colon 9.73% | KM12 colon 3.5%

CC1CCCCN1CCCNC(=O)N/C(N)=N/c1nc2ccccc2s1 (stereo unspecified)
active: MDA-MB-435 melanoma -35.2% | MCF7 breast -9.89%
inactive: T-47D breast 57.2% | BT-549 breast 55.6% | HCT-116 colon 16.8% | HCC-2998 colon 47.1% | KM12 colon 48.2% | MDA-MB-468 breast 11.2%

Cc1c(C(=O)NNC(=O)c2ccc(Cl)cc2)nnn1-c1ccc(Cl)cc1
inactive: T-47D breast 89.9% | BT-549 breast 94.1% | MDA-MB-435 melanoma 98.5% | MCF7 breast 81.2% | HCT-116 colon 85.3% | HCC-2998 colon 109% | KM12 colon 101% | MDA-MB-468 breast 89.4%

C=C1CC[C@@H]2[C@]3(C)COC(c4cn[nH]c4-c4ccc(OC)cc4)O[C@@H]3CC[C@@]2(C)[C@@H]1C/C=C1/C(=O)OCC1O (stereo partly specified)
active: T-47D breast 6.85% | BT-549 breast -32.9% | MDA-MB-435 melanoma -52.2% | MCF7 breast 2.05% | HCT-116 colon -19% | HCC-2998 colon -24.2% | KM12 colon -5.21% | MDA-MB-468 breast -7.84%

C=C1CC[C@@H]2[C@]3(C)COC(c4cn(-c5ccccc5)nc4-c4ccccc4)O[C@@H]3CC[C@@]2(C)[C@@H]1C/C=C1/C(=O)OC[C@H]1O (stereo partly specified)
active: T-47D breast -62.9% | BT-549 breast -88.9% | MDA-MB-435 melanoma -65.9% | MCF7 breast -9.94% | HCT-116 colon -97.5% | HCC-2998 colon -97.7% | KM12 colon -56.2% | MDA-MB-468 breast -90.1%

COc1cc(-c2ccc(/C=N/NC(=O)c3[nH]c4ccc(Br)cc4c3-c3ccccc3)s2)cc(OC)c1OC
inactive: T-47D breast 73.9% | BT-549 breast 85.9% | MDA-MB-435 melanoma 92.2% | MCF7 breast 72.1% | HCT-116 colon 68.2% | HCC-2998 colon 101% | KM12 colon 82.3% | MDA-MB-468 breast 96.7%

CC1=C(C(=O)c2ccccc2)C(c2ccc(-n3cncn3)cc2)n2c(nc3ccccc32)N1 (stereo unspecified)
inactive: T-47D breast 83.6% | BT-549 breast 67.4% | MDA-MB-435 melanoma 94% | MCF7 breast 66.7% | HCT-116 colon 73% | HCC-2998 colon 109% | KM12 colon 94.6% | MDA-MB-468 breast 95.6%

COc1cc(-c2cc(-c3cccc(OCC(=O)O)c3)[nH]c(=O)c2C#N)cc(OC)c1OC
inactive: T-47D breast 103% | BT-549 breast 100% | MDA-MB-435 melanoma 106% | MCF7 breast 97.1% | HCT-116 colon 92.8% | HCC-2998 colon 110% | KM12 colon 105% | MDA-MB-468 breast 96.7%

N#Cc1c(-c2cccnc2)cc(-c2ccc3ccccc3c2)[nH]c1=O
inactive: T-47D breast 93% | BT-549 breast 57.6% | MDA-MB-435 melanoma 99.4% | MCF7 breast 60.5% | HCT-116 colon 80% | HCC-2998 colon 96.4% | KM12 colon 92.9% | MDA-MB-468 breast 94.1%

N#Cc1c(-c2ccccc2Cl)cc(-c2ccc3ccccc3c2)[nH]c1=O
active: T-47D breast -21.3% | BT-549 breast 3.43% | MDA-MB-468 breast 5.01%
inactive: MDA-MB-435 melanoma 61.7% | MCF7 breast 44.4% | HCT-116 colon 17.9% | HCC-2998 colon 49.1% | KM12 colon 74.4%

O=C1Nc2cc(Cl)ccc2/C1=C/c1cccc(OCc2ccccn2)c1
active: BT-549 breast -12.6% | MDA-MB-435 melanoma -39.9% | MCF7 breast 7.87% | HCT-116 colon 0.558% | MDA-MB-468 breast 1.49%
inactive: T-47D breast 26% | HCC-2998 colon 28.9% | KM12 colon 19.4%

CSc1ccc(NC(=O)c2ccc3nnn(/C(C#N)=C/c4ccccn4)c3c2)cc1
active: T-47D breast -73.4% | BT-549 breast -70.4% | MDA-MB-435 melanoma -78.4% | MCF7 breast -71.3% | HCT-116 colon 0.694% | HCC-2998 colon -70.6% | KM12 colon -70.4% | MDA-MB-468 breast -71.3%

C/C(=N\Nc1ccc(S(N)(=O)=O)cc1)c1ccc(N=Nc2c(Nc3ccccc3)[nH][nH]c2=O)cc1
inactive: SW-620 colon 18.1%
active: T-47D breast -30.8% | MDA-MB-435 melanoma -13.6% | MCF7 breast -31.2% | HCT-116 colon 0.299% | HCC-2998 colon -24.6% | KM12 colon 3.69% | MDA-MB-468 breast -35.6%

O=C(/C=C/c1ccc(-c2ccccc2)cc1)c1nc2ccccc2n1Cc1ccc(F)cc1
inactive: T-47D breast 18.3% | BT-549 breast 27.5% | MDA-MB-435 melanoma 15.6% | MCF7 breast 14.7% | HCC-2998 colon 31.5% | KM12 colon 49.4%

O=C(NNc1ccccc1)n1c(=O)c2ccccc2c(=O)n1-c1ccccc1
inactive: T-47D breast 87.9% | BT-549 breast 90% | MDA-MB-435 melanoma 97.8% | HCT-116 colon 79.2% | HCC-2998 colon 108% | KM12 colon 93.3% | MDA-MB-468 breast 99%

O=C(CSc1nc2ccccc2c(=O)[nH]1)NCCN1CCCCC1
inactive: T-47D breast 100% | MDA-MB-435 melanoma 95.1% | SW-620 colon 97% | MCF7 breast 90.8% | HCT-116 colon 104% | HCC-2998 colon 108% | KM12 colon 98.3% | MDA-MB-468 breast 96.9%

CC1=C(C(=O)OCc2ccccc2)C(c2ccc(-n3cncn3)cc2)n2c(nc3ccccc32)N1 (stereo unspecified)
active: MDA-MB-435 melanoma -12.5% | MDA-MB-468 breast -18.8%
inactive: T-47D breast 65.1% | BT-549 breast 52.9% | MCF7 breast 13.1% | HCT-116 colon 41.3% | HCC-2998 colon 75.4% | KM12 colon 39.5%

CSc1ccc(C(=O)Nc2ccc3nnn(/C(C#N)=C/c4ccccn4)c3c2)cc1
active: T-47D breast -45.3% | BT-549 breast -67.9% | MDA-MB-435 melanoma -20.9% | HCT-116 colon -5.03% | HCC-2998 colon -76.3% | KM12 colon -57.1% | MDA-MB-468 breast -69.1%

CCOC(=O)C1=C(N)N(c2ccccc2)C2=C(C(=O)CC(C)(C)C2)C1c1cccc(Cl)c1Cl (stereo unspecified)
inactive: T-47D breast 71.6% | BT-549 breast 68.8% | MDA-MB-435 melanoma 87.8% | HCT-116 colon 40.1% | HCC-2998 colon 86.9% | KM12 colon 76.6% | MDA-MB-468 breast 47.8%

Cc1c(C(=O)NNC(=O)Nc2ccc(Cl)cc2)nnn1-c1ccc(Br)cc1
inactive: T-47D breast 88.8% | BT-549 breast 102% | MDA-MB-435 melanoma 99.7% | MCF7 breast 85% | HCC-2998 colon 106% | KM12 colon 103% | MDA-MB-468 breast 91%

COc1ccc(/C=C2\C(=O)Nc3ccc(Cl)cc32)cc1OCc1ccccn1
inactive: T-47D breast 51.9% | BT-549 breast 46.1% | MDA-MB-435 melanoma 75.1% | MCF7 breast 34.7% | HCC-2998 colon 79.6% | KM12 colon 75.2% | MDA-MB-468 breast 59%

C(=C\c1cc(/C=C/c2ccccc2)c2ccccc2n1)/c1ccccc1
inactive: T-47D breast 78.3% | BT-549 breast 126% | MDA-MB-435 melanoma 84.8% | MCF7 breast 37.3% | HCT-116 colon 17.3% | HCC-2998 colon 101% | KM12 colon 95.6% | MDA-MB-468 breast 107%

COc1ccc(C(=O)/C=C/c2cccc(Br)c2)cc1S(N)(=O)=O
active: T-47D breast -71.4% | MDA-MB-435 melanoma -5.65% | SW-620 colon -19.8% | MCF7 breast -77.2% | HCT-116 colon -99.2% | HCC-2998 colon -92.8% | KM12 colon -62.8%

COc1cc(CNC(=O)/C=C/c2ccc3c(c2)OCO3)ccc1OCc1cn(-c2ccc([N+](=O)[O-])cc2)nn1
inactive: T-47D breast 65.5% | BT-549 breast 71.9% | MDA-MB-435 melanoma 101% | MCF7 breast 81.8% | HCT-116 colon 85.3% | HCC-2998 colon 104% | KM12 colon 100% | MDA-MB-468 breast 72.4%

N#Cc1c(-c2cccc(O)c2O)cc(-c2ccc3ccccc3c2)[nH]c1=O
inactive: T-47D breast 68.9% | BT-549 breast 52.8% | MDA-MB-435 melanoma 72% | MCF7 breast 59.8% | HCC-2998 colon 74.3% | KM12 colon 19.5% | MDA-MB-468 breast 58.6%

N#Cc1cnn(C(=O)c2ccccc2Br)c1NC(=O)c1ccc(Br)cc1Cl
inactive: T-47D breast 97% | BT-549 breast 91.1% | MDA-MB-435 melanoma 103% | MCF7 breast 95.4% | HCC-2998 colon 108% | KM12 colon 102% | MDA-MB-468 breast 94.2%
